YB-1 expr inh: YB-1 expression inhibition; U2OS, qRT-PCR YB-1 vs CDIP delta delta Cp, 16 h; stronger effect = higher value; zero = DMSO, each unit about twofold; delta delta Cp (YB-1 minus CDIP) (test concentration not listed); 0.37% of 30,000 active;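 active = delta delta Cp rounded down to an integer at or above 3, about 3 SD of DMSO wells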;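 note: higher means less YB-1 transcript or more CDIP transcript relative to DMSO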
Shh pathway inh: Sonic Hedgehog pathway inhibition; AID 2313; inhibition, % (concentration not given with the values); 2.1% of 22,000 active; Shh-LIGHT2 Gli-luciferase reporter, 30 h;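 active = mean inhibition across valid replicates above about 65%, limit read from the data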;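 note: pathway switched on by Shh-conditioned medium diluted 1 in 25 in low serum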
MITF inhib: MITF inhibition; 0.28% of 37,000 active; TRPM1 promoter luciferase, luminescence, 24 h; AID 2240; inhibition, % (test concentration not listed); in the data active = inhibition above about 85%;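 note: human melanocyte line stably carrying TRPM1 promoter luciferase reporter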
Each line names hits and unclear results; the compound was inactive in the other large screens. Many of the other results were omitted from the sample, so hits are more common in it than they were.

Cc1ccc(S(=O)(=O)N(C)C[C@@H]2Oc3ccc(NC(=O)Cc4ccccc4)cc3C(=O)N([C@H](C)CO)C[C@H]2C)cc1	none
O=C(OC1(C#CCN2CCCCC2)CCCCC1)c1ccccc1	none
CC1CC(=O)c2c(ccc3c2C(=O)c2c(O[C@@H]4O[C@@H](C)[C@H](O)[C@@H](O)[C@H]4O)cccc2C3=O)C1 (stereo not given in full)	none
COc1c(O[C@@H]2O[C@H](CO)[C@@H](O)[C@H](O)[C@H]2O)cc2c(c1OC)-c1ccc(SC)c(=O)cc1C(NC(C)=O)CC2 (stereo not given in full)	none
CC(C(=O)O)c1ccc(C(=O)c2cccs2)cc1 (stereo not given)	YB-1 expr inh 6.9
CC1(C)CC(C)(c2ccccc2)c2cc(SC#N)ccc2N1 (stereo not given)	Shh pathway inh 108
Cc1cc(=O)[nH]c(SCc2nc3ccccc3[nH]2)n1	none
CC1=C2CCC(C(=O)O)=CC2C(C(C)C)CC1 (stereo not given)	none
C[C@@H]1CN([C@H](C)CO)C(=O)c2cc(NC(=O)CCN3CCOCC3)ccc2O[C@H]1CN(C)S(=O)(=O)c1ccccc1	YB-1 expr inh 20
CNC1CCc2cc(OC)c(OC)c(OC)c2-c2ccc(OC)c(=O)cc21 (stereo not given)	Shh pathway inh 92
Cc1cc(=O)oc2cc(OC3OC(CO)C(O)C(O)C3O)ccc12 (stereo not given)	none
C[C@@H]1CN([C@H](C)CO)C(=O)c2cc(NC(=O)Cc3ccccc3)ccc2O[C@@H]1CN(C)S(=O)(=O)c1ccccc1	YB-1 expr inh 18
CCCCc1c(-c2ccc(OC)cc2)[nH]c2nccnc12	none
CC[n+]1c(C=C2C=C(C)CC(C)(C)C2)oc2ccccc21	none (no result: Shh pathway inh)
C[C@@H]1O[C@@H](Oc2cc(O)c3c(=O)c(-c4ccc(O)cc4)coc3c2)[C@H](O)[C@H](O)[C@H]1O	YB-1 expr inh 3.9
CCCCN1C(=O)[C@H]2Cc3c([nH]c4ccccc34)[C@H](c3ccc(OC)cc3)N2C1=O	Shh pathway inh 79
CC(C)Cc1ccc(C(C)C(=O)O)cc1 (stereo not given)	none
O=C(N=S1CCN(C(=O)c2ccc(Cl)cc2)CC1)c1ccc(Cl)cc1	none
